In PubChem BioAssay (EPA / NIEHS):
The source holds several records for some structures; these can differ, active in one and inactive in another. Calls of active or inactive are those of the source. The calls were made as follows: active = hit-call score of the fitted dose curve at least 0.9, where 1 is the maximum; inactive = score below 0.9.

Tests used:
[1] = CEETOX_H295R_OHPREG: CeeTox H295R High-throughput Steroidogenesis Assay for OH-Pregnenolone (OHPREG) (AID 2283434); conditions: actives raise or lower the signal
Procedure, shortened: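 Hormone levels in spent medium were measured by tandem mass spectrometry following liquid-liquid extraction. Cells (H295R) had been forskolin-stimulated (10 uM, 48 h) before a 48 h chemical exposure at 0.1% DMSO, with activity fitted in both directions against DMSO.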

[2] = CEETOX_H295R_OHPROG: CeeTox H295R High-throughput Steroidogenesis Assay for OH-Progesterone (OHPROG) (AID 2283435); conditions: actives raise or lower the signal;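 as to AC50: 17alpha-hydroxyprogesterone secreted into medium measured by HPLC-MS/MS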
Procedure, shortened: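 Secreted 17alpha-hydroxyprogesterone is read by tandem MS from media of forskolin-primed H295R cells dosed with chemical for 48 h. Activity is fitted in both directions against DMSO baseline; cytotoxic concentrations are re-tested diluted.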

[3] = CEETOX_H295R_CORTIC: CeeTox H295R High-throughput Steroidogenesis Assay for Corticosterone (CORTIC) (AID 2283437); conditions: actives raise or lower the signal;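 also: corticosterone secreted into medium quantified by mass spectrometry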
Procedure, shortened: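 Corticosterone secreted into medium is measured by reverse-phase HPLC with tandem MS following liquid-liquid extraction. Cells are forskolin-stimulated (10 uM, 48 h) before 48 h test exposure; activity fitted in both directions against DMSO.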

[4] = CEETOX_H295R_CORTISOL: CeeTox H295R High-throughput Steroidogenesis Assay for Cortisol (AID 2283438); conditions: actives raise or lower the signal;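 also: cortisol secreted into medium quantified by LC-MS/MS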
Procedure, shortened: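 Human adrenocortical H295R cells (passage ≤10) received test chemicals for 48 h after forskolin priming. Secreted cortisol was measured by LC-MS/MS.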

[5] = CEETOX_H295R_DOC: CeeTox H295R High-throughput Steroidogenesis Assay for DOC (AID 2283439); conditions: actives raise or lower the signal
Procedure, shortened: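 Secreted DOC was quantified from H295R media by HPLC-MS/MS after 48 h chemical exposure following 48 h forskolin (10 uM) prestimulation. Values were fitted in both directions relative to DMSO, the negative control and baseline.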

[6] = read-out: Tumor necrosis factor receptor superfamily member 6 (Homo sapiens) (UniProt P25445); assay: LTEA_HepaRG_FAS: Life Technologies and Expression Analysis (LTEA) Assay for Fas cell surface death receptor (FAS) using HepaRG (AID 2283447); conditions: mRNA level, 48 h; actives raise or lower the signal
Procedure, shortened: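 FAS transcript level was measured by TaqMan qRT-PCR against three housekeeping genes after 48 h chemical exposure. Cells were HepaRG, 0.5% DMSO vehicle, with a top concentration of 100 uM and half-log dilutions over eight points, in duplicate.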

[7] = read-out: Fatty acid synthase (Homo sapiens) (UniProt P49327); assay: LTEA_HepaRG_FASN: Life Technologies and Expression Analysis (LTEA) Assay for Fatty Acid Synthase (FASN) using HepaRG (AID 2283448); conditions: mRNA level, 48 h; actives raise or lower the signal
Experimental: LTEA_HepaRG is a cell based, multiplexed-readout assay that uses HepaRG, a human liver cell line, with measurements taken at 48 hours after chemical dosing on a 96-well plate.LTEA_HepaRG_FASN is one of 102 assay component(s) measured in the LTEA HepaRG cell culture assay. It is a marker of Steatosis.Data from the assay component LTEA_HepaRG_FASN was analyzed into 1 endpoint. This assay endpoint, LTEA_HepaRG_FASN, was analyzed with bidirectional fitting relative to DMSO as the negative control and baseline of activity. Using a type of inducible reporter, measures of mRNA induction for gain or loss-of-signal activity can be used to understand regulation of transcription factor activity. To generalize the intended target to other relatable targets, this assay endpoint is annotated to the lyase intended target family, where the subfamily is fatty acid synthase.
A total of 1060 chemcials from the ToxCast library were tested in eight-point concentration-response experiments. Cell culture and cytotoxicity assays were conducted at Thermo Fisher Scientific's Custom Services facility (Madison, WI). A single lot of human HepaRG cells (Thermo Fisher Scientific, Frederick, MD) was used for the cell culture experiments. 96-well format collagen type I coated plates of human HepaRG cells were prepared using established methods. Briefly, cryopreserved HepaRG cells were thawed, plated at a density of approximately 100,000 cells/well in HepaRG Thaw, Plate, and General Purpose media (HPRG770, Thermo Fisher Scientific), and incubated for 48 hours. 0.5% DMSO was selected as vehicle control to balance the requisite need of DMSO in HepaRG cultures to maintain differentiation (for example, baseline metabolism, proportions of hepatocytes vs. cholangiocytes), while enabling further hepatic receptor pathway activation (for example, PXR and CAR) in response to chemical exposure. 48 hours after plating, the culture medium was replaced with HepaRG Serum-Free Incudtion Media. Cells were exposed to each test chemical in duplicate and maintained in CO2 incubators for another 48 hours. Chemical plates were thawed to room temperature and 200x concentrations of treatment groups were prepared. 8-point conentration-reponse curves were made with the highest exposure at 100 uM, followed by half-log dilutions, all in 0.5% DMSO. Each test plate contained variouse controls, induction positive controls (1mM phenobarbital), cytotoxicity positive controls ([…] aflatoxin B1), vehicle controls (0.5% DMSO), and total lysis controls (0.5% DMSO). Cell morphology images were taken using an Essen IncuCyte FLR automated microscope, with six 96-well plates imaged in about 24 minutes. Images were captured and exported and JPEG files. Spent culture media was transfered to black-well plates for the LDH assay, and remaining media was sorted at -80 C for later use. Cells were treated with RLT buffer and frozen until shipped for gene expression analysis. Total RNA was isolated from the cell suspension in 75 uL of Buffer RLT (Qiagen, Germantown, MD 20874) by Quintiles/Expression Analysis (Durham, NC) using a custom isolation procedure. Total RNA from each plate well was transferred to a preamplification plate. Fluidigm's 96.96 Dynamic ArrayTM (Fluidigm, Amsterdam, the Netherlands) technology was used for gene expression analyses by quantitative reverse transcription polymerase chain reaction (qRT-PCR, performed by Quintiles/Expression Analysis, Durham, NC)89. Standard TaqManTM Assays (Applied Biosystems/ThermoFisher Scientific, Foster City, CA) were used to assess the expression of 93 genes selected based on their selectivity and sensitivity to important hepatic receptors known to be modulated by environmental chemicals; importance in human hepatocyte functionality; and hepatotoxicity. […]

[8] = CEETOX_H295R_ESTRADIOL: CeeTox H295R High-throughput Steroidogenesis Assay for Estradiol (AID 2283440); conditions: actives raise or lower the signal;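 also: estradiol secreted into medium quantified by LC-MS/MS after dansyl derivatisation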
Procedure, shortened: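 Estradiol secreted into the medium was measured by tandem mass spectrometry after liquid-liquid extraction and dansylation. Human H295R cells had been forskolin-primed (10 uM, 48 h) before a 48 h chemical exposure with 0.1% DMSO.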

[9] = CEETOX_H295R_ESTRONE: CeeTox H295R High-throughput Steroidogenesis Assay for Estrone (AID 2283441); conditions: actives raise or lower the signal;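 also: estrone secreted into medium measured by LC-MS/MS after dansyl derivatization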;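 as to AC50: human adrenal H295R cells prestimulated with forskolin for two days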
Procedure, shortened: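 H295R cells; 48 h forskolin (10 uM) prestimulation; 48 h compound exposure, 0.1% DMSO final. Medium estrone: MTBE extraction, dansyl derivatization, HPLC-MS/MS. Bidirectional fit vs DMSO.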

[10] = CEETOX_H295R_ANDR: CeeTox H295R High-throughput Steroidogenesis Assay for Androstenedione (ANDR) (AID 2283436); conditions: actives raise or lower the signal;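 also: human H295R adrenal cells exposed for 48 h with androstenedione measured in medium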
Procedure, shortened: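 Read-out is androstenedione secreted into medium, measured by tandem mass spectrometry after liquid-liquid extraction. Cells were H295R, dosed for 48 h per modified OECD 456; activity fitted in both directions relative to DMSO.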

Fatty acid synthase (Homo sapiens), sequence (P49327 whole entry, looked up): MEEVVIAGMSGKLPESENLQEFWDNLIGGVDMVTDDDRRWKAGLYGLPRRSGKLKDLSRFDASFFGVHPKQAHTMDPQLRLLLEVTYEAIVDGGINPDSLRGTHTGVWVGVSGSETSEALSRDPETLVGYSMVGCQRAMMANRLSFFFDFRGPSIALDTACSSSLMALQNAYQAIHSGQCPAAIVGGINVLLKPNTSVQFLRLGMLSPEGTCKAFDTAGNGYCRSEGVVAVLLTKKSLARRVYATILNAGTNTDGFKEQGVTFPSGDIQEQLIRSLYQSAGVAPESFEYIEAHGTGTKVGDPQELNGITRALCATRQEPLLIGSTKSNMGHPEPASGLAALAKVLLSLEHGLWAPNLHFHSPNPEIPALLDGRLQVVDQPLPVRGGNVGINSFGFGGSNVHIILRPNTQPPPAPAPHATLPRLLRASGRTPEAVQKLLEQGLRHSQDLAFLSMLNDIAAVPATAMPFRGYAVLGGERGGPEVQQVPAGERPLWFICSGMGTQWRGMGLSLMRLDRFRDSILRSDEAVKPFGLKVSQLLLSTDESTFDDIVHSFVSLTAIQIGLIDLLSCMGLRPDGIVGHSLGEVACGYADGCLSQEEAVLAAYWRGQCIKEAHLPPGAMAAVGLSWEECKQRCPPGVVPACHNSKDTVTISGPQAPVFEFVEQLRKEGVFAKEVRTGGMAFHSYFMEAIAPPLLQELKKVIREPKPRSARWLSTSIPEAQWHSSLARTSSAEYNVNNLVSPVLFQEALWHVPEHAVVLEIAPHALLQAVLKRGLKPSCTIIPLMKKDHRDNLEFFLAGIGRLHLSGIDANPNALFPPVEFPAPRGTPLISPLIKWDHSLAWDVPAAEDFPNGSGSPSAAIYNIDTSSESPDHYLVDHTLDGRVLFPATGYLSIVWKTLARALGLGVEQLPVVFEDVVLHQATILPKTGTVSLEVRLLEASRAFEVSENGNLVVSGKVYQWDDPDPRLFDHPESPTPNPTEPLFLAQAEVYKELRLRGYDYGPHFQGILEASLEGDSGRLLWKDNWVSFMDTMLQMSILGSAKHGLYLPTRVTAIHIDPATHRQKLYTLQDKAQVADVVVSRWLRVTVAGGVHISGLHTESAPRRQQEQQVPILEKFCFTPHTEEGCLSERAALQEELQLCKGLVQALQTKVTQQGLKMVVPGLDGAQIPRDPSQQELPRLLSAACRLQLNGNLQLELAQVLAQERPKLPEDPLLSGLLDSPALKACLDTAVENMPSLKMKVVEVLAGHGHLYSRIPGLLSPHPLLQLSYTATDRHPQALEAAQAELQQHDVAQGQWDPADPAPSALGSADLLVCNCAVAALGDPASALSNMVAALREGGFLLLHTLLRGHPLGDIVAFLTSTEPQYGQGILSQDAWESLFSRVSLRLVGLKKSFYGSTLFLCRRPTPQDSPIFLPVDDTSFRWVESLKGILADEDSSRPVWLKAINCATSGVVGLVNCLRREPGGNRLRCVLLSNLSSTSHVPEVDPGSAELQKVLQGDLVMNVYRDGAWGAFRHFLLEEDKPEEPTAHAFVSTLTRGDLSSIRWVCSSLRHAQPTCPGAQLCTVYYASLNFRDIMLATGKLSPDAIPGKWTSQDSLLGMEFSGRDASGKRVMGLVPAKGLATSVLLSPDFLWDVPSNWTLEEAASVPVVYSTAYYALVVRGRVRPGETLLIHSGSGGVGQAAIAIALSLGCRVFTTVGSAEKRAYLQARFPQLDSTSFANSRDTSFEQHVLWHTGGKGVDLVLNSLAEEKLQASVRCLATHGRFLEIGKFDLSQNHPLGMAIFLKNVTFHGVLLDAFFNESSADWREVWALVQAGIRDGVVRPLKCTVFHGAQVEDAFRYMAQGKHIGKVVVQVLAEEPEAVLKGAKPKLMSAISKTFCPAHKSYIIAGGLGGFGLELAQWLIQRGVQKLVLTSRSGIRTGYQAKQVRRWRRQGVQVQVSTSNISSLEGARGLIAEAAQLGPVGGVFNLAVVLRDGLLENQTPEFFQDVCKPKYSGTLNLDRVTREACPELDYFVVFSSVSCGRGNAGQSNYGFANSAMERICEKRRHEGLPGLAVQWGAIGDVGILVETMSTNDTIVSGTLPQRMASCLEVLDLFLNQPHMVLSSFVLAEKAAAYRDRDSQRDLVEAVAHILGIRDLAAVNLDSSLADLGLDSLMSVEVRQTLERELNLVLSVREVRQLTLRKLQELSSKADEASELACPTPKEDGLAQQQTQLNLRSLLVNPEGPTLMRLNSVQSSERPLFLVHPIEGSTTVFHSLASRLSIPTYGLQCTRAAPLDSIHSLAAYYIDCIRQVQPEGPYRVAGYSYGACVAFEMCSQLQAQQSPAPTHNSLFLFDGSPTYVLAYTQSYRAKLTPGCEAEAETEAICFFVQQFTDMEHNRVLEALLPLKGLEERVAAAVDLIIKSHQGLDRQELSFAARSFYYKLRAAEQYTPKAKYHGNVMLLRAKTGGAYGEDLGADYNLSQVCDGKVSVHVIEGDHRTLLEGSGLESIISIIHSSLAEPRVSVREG

For `C#C[C@]1(O)CC[C@H]2[C@@H]3CCc4cc(O)ccc4[C@H]3CC[C@@]21C`, the AC50 [1] was 0.369 µM (active), the outcome [2] was “inactive” and the AC50 [3] was 0.142 µM (active). For the same compound, the outcome [4] was “inactive”, the outcome [5] was “inactive” and the outcome [6] was “inactive”. For the same compound, the outcome [7] was “inactive”.

For `O=C(c1ccc(OCCN2CCCCC2)cc1)c1c(-c2ccc(O)cc2)sc2cc(O)ccc12`, the AC50 [1] was 0.35 µM (active), the outcome [2] was “inactive” and the outcome [3] was “inactive”. The outcome [4] was “inactive”, the outcome [5] was “inactive” and the outcome [6] was “inactive”. The outcome [7] was “inactive”.

With `C[C@]12CC[C@@H]3c4ccc(O)cc4CC[C@H]3[C@@H]1CC[C@@H]2O` the AC50 [1] was 1.57 µM (active), the outcome [2] was “inactive” and the AC50 [3] was 0.479 µM (active). The AC50 [4] was 2.63 µM (active), the AC50 [5] was 3.8 µM (active) and the outcome [6] was “inactive”. The outcome [7] was “inactive”.

In the case of `C=C(C)C(N)=O`, the outcome [6] is reported as “inactive” and the outcome [7] is reported as “inactive”.

For `CC(=O)C1=C(C)[C@@H]2C[C@@]3(C1)[C@H](C)CC[C@H]3C2(C)C`, the outcome [1] was “inactive”, the outcome [2] was “inactive” and the outcome [8] was “inactive”. For the same compound, the outcome [9] was “inactive”.

With `CC/C(=C(\c1ccccc1)c1ccc(OCCN(C)C)cc1)c1ccccc1` the AC50 [1] was 0.311 µM (active), the outcome [1] was “inactive” and the AC50 [2] was 0.161 µM (active). The outcome [2] was “inactive”, the outcome [3] was “inactive” and the outcome [4] was “inactive”. For the same compound, the AC50 [5] was 0.222 µM (active), the outcome [5] was “inactive” and the AC50 [6] was 71.4 µM (active). For the same compound, the outcome [6] was “inactive” and the outcome [7] was “inactive”.

With `COc1ccc2[nH]cc(CCNC(C)=O)c2c1` the outcome [1] was “inactive”, the AC50 [2] was 3.07 µM (active) and the AC50 [3] was 10.5 µM (active). For the same compound, the outcome [4] was “inactive”, the outcome [5] was “inactive” and the outcome [8] was “inactive”. For the same compound, the outcome [9] was “inactive”.

In the case of `O=c1cc(-c2ccc(O)cc2)oc2cc(O)cc(O)c12`, the outcome [3] is reported as “inactive”, the outcome [4] is reported as “inactive” and the AC50 [5] is reported as 7.72 µM (active).

In the case of `CCCc1ccc(O)cc1`, the outcome [1] is reported as “inactive”, the outcome [2] is reported as “inactive” and the AC50 [3] is reported as 36.4 µM (active). The outcome [4] was “inactive”, the outcome [5] was “inactive” and the outcome [8] was “inactive”. For the same compound, the outcome [9] was “inactive”.

With `OCCCO` the outcome [1] was “inactive”, the outcome [2] was “inactive” and the outcome [10] was “inactive”. For the same compound, the outcome [3] was “inactive”, the outcome [4] was “inactive” and the outcome [5] was “inactive”. For the same compound, the outcome [8] was “inactive” and the outcome [9] was “inactive”.

For `c1ccc(OCCOc2ccccc2)cc1`, the outcome [1] was “inactive”, the AC50 [2] was 36.9 µM (active) and the outcome [3] was “inactive”. For the same compound, the outcome [4] was “inactive”, the outcome [5] was “inactive” and the outcome [8] was “inactive”. The outcome [9] was “inactive”.

In the case of `CC(=O)c1ccc2ccccc2c1`, the outcome [1] is reported as “inactive”, the AC50 [2] is reported as 50 µM (active) and the outcome [3] is reported as “inactive”. The outcome [4] was “inactive”, the outcome [5] was “inactive” and the outcome [8] was “inactive”. The outcome [9] was “inactive”.

With `O=C(OCc1ccccc1)c1ccccc1O` the outcome [1] was “inactive”, the AC50 [2] was 50 µM (active) and the outcome [3] was “inactive”. For the same compound, the outcome [4] was “inactive”, the outcome [5] was “inactive” and the outcome [8] was “inactive”. The outcome [9] was “inactive”.

In the case of `CC(C)(C)c1cccc(O)c1`, the outcome [1] is reported as “inactive”, the outcome [2] is reported as “inactive” and the outcome [10] is reported as “inactive”. For the same compound, the outcome [3] was “inactive”, the outcome [4] was “inactive” and the outcome [5] was “inactive”.

With `CC(=N[Si](C)(C)C)O[Si](C)(C)C` the outcome [1] was “inactive”, the outcome [2] was “inactive” and the outcome [10] was “inactive”. The outcome [3] was “inactive”, the outcome [4] was “inactive” and the outcome [5] was “inactive”.

In the case of `CCCCCCCCCCCCN1CCOCC1`, the AC50 [1] is reported as 0.645 µM (active), the AC50 [2] is reported as 1.86 µM (active) and the outcome [3] is reported as “inactive”. For the same compound, the outcome [4] was “inactive”, the AC50 [5] was 0.549 µM (active) and the outcome [8] was “inactive”. For the same compound, the outcome [9] was “inactive”.

With `CCCCCC(=O)O[C@]1(C(C)=O)CC[C@H]2[C@@H]3CCC4=CC(=O)CC[C@]4(C)[C@H]3CC[C@@]21C` the AC50 [1] was 11.4 µM (active), the outcome [2] was “inactive” and the outcome [3] was “inactive”. For the same compound, the AC50 [4] was 6.66 µM (active), the outcome [5] was “inactive” and the AC50 [8] was 13.4 µM (active). For the same compound, the AC50 [9] was 13.2 µM (active).

In the case of `COC(=O)c1ccc(C(=O)OC)cc1`, the outcome [6] is reported as “inactive” and the outcome [7] is reported as “inactive”.

For `c1coc(CNc2ncnc3nc[nH]c23)c1`, the outcome [1] was “inactive”, the outcome [2] was “inactive” and the outcome [3] was “inactive”. The outcome [5] was “inactive”.

For `CCCCOCCOCCO`, the outcome [6] was “inactive” and the outcome [7] was “inactive”.

In the case of `OCC=Cc1ccccc1`, the outcome [1] is reported as “inactive”, the outcome [2] is reported as “inactive” and the outcome [8] is reported as “inactive”. The outcome [9] was “inactive”.

For `CC=CC(=O)C1=C(C)C=CCC1(C)C`, the outcome [1] was “inactive”, the outcome [2] was “inactive” and the outcome [10] was “inactive”. For the same compound, the outcome [3] was “inactive”, the outcome [4] was “inactive” and the outcome [5] was “inactive”.
